Experimental data reported in PubChem BioAssay AID485313 (National Center for Advancing Translational Sciences (NCATS), 2010).
The campaign covered roughly 320,000 compounds. About 7,600 (2.4%) were called active. About 3% were inconclusive and are not listed. The list comes from a sample in which actives are over-represented; it also holds similar structures and randomly drawn compounds. A number with no mark means an inactive call. Calls follow the shape of the dose curve; as a rule, active = well fitted activation curve with a large enough effect; inconclusive = small, poorly fitted or top-dose-only effect; inactive = no such curve, though single readings can be large or run the other way.

Experiment: qHTS Assay for NPC1 Promoter Activators; also: nearly all actives have a fitted effect of over 60% in size; as to activation: % of control where 0% means no effect
Conditions: Huh7 NPC1 promoter luciferase reporter, 24 h; series mostly up to 9.22 µM; activation: at the top concentration
Excerpt: NIH Chemical Genomics Center [NCGC] NIH Molecular Libraries Probe Production centers Network [MLPCN] MLPCN Grant: MH089375-01A1 Assay Submitter (PI): Yiannis A. Ioannou NCGC Assay Overview: Niemann Pick Type C (NPC) is a rare neurodegenerative lipidosis that is characterized by lipid storage in the endosomal/lysosomal system. Treatment modalities for this devastating disease are currently non-existent due to the severe obstacles associated with accessing the central nervous system with proteins or genes. The majority of mutations causing NPC disease are missense mutations that are distributed throughout the length of the NPC1 protein, with the most prevalent being the I1061T allele. Although NPC1 mutant proteins may be functional, they are typically trapped in the ER due to misfolding. […] We have developed and optimized a cell based luciferase reporter assay in 1536 well format for the identification of up-regulators of the mutant NPC1 promoter.
The NPC1 promoter is cloned in front of the luciferase reporter gene, therefore NPC promoter activation results in luciferase expression. Frozen stock of the NPC1 promoter transfected Huh7 cells were obtained from the laboratory of Dr. Yiannis Ioannou (The Mount Sinai School of Medicine, New York, NY). Cells were propagated and maintained at NCGC in medium containing RPMI-1640 supplemented with 10% FBS, 2mM L-glutamine, and 50ug/ml penicillin/streptomycin. Cells were harvested in and plated for assays in OP-MEM I reduced-serum medium supplemented with 10% FBS. The Amplite luciferase reporter gene assay kit was purchased from ABD Bioquest and prepared/stored according to manufacturers recommendations. qHTS Assay Setup: 1.#Dispensed 5ul of Huh7 cells stably expressing NPC1-luciferase at a density of 1500 cells per well 1536-well plates. 2.#Incubate cells at 37C, 5% CO2, and 95% humidity for 2 hours. 3.#Transferred 23nl per well of compound in DMSO solution. 4.#Incubated at 37C, 5% CO2, and 95% humidity for 24 hours. 5.#Dispensed 3ul per well of Amplite reagent(ABD Bioquest) per well. 6.#Incubate at ambient for 10 minutes. 7.#Read using the luminescence protocol on the ViewLux plate reader (Perkin Elmer).
Potency is read from the fitted curve at half-maximal effect.

SMILES | Potency | activation
CCOC(=O)c1c(-c2ccccc2)oc2ccc(OC(=O)N(C)C)cc12 |  | -20.2%
CC(=O)NBr |  | -7.1% [at 46.1 µM]
CCOC(=O)c1ncn2c1[C@@H]1CCCN1C(=O)c1cc(OC)ccc1-2 |  | -2.98% [at 46.1 µM]
CC(=O)Oc1ccccc1C(=O)Nc1ncc([N+](=O)[O-])s1 | 501 nM (active) | 
CC[C@H]1CN2CCc3cc(OC)c(OC)cc3[C@@H]2C[C@@H]1C[C@H]1NCCc2cc(OC)c(OC)cc21 | inactive | 
CN(C)C(=O)Oc1ccc(OCc2cccc[n+]2C)cc1 |  | 1.08%
CN(C)C(=O)Oc1ccc2c(c1)O/C(=C\c1ccccc1)C2=O | 1580 nM (active) | 
CNCC[C@H](Oc1ccc(C(F)(F)F)cc1)c1ccccc1 | inactive | 
CN(C)c1ccc(NC(=O)CN2C3CCCC2CC(NC(=O)c2ccccc2)C3)cc1 (stereo not given) |  | -8.85%
CC(=O)c1c(O)c(C)c(O)c(Cc2c(O)c3c(c(C(=O)/C=C/c4ccccc4)c2O)OC(C)(C)C=C3)c1O |  | -13.6% [at 46.1 µM]
